# According to PubChem BioAssay (NCATS):
# Inconclusive results are not listed. The source made the active and inactive calls. Unless noted, the call rests on the fitted dose curve; in most records, active means well fitted curve in the direction sought with a large enough effect; inconclusive means small, poorly fitted or top-dose-only effect, or another doubt; inactive means no such curve, though single readings can be large; an effect the other way counts as inactive or inconclusive.
# Tests used:
# [1] = Drug repurposing screens with cells derived from glioblastoma tumor samples (AID 1345199); conditions: GBM patient neurospheres viability, ATP luminescence, 48 h; further: nearly all actives have a fitted effect of over 40% in size; further: potency means the concentration at half of the fitted maximal effect; on activity, negative = cell killing: on the % scale 0 is the no-effect control and ±100 the full control effect
# Summary of the method: (§1)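 Four patient lines of CD133+ GBM neurospheres were screened at several concentrations; hits were retested in those lines plus three slower-growing GBM lines, using 48-hour treatment and ATP-based viability.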
# [2] = biological target: Ubiquitin carboxyl-terminal hydrolase 1 (Homo sapiens) (UniProt O94782); assay: Inhibitors of USP1/UAF1: Pilot qHTS (AID 504865);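 further: rhodamine fluorescence freed from ubiquitin-rhodamine substrate followed over time; top concentration of the series differs between compounds; on the % scale 0 is the no-effect control and ±100 the full control effect; nearly all actives have a fitted effect of over 35% in size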
# Summary of the method: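 Kinetic fluorescence assay: 1nM USP1/UAF1, 15 min compound preincubation, then 150nM Ub-Rho; 480/540 nm.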
# [3] = P-glycoprotein substrates identified in KB-3-1 adenocarcinoma cell line, qHTS therapeutic library screen (AID 1346986); further: nearly all actives have a fitted effect of over 60% in size;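 further: potency means the concentration at half of the fitted maximal effect; potency is for cytotoxicity meaning loss of cell viability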
# Summary of the method: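 Cells seeded 500/well in DMEM/10% FCS; compounds pinned in dose-response; 72 h incubation; CellTiter-Glo added, 5 min, luminescence. KB-8-5-11 run ±tariquidar to test reversal of P-gp resistance.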
# [4] = system: Zika virus NS2B-NS3 protease; assay: Primary screen GU AMC qHTS for Zika virus inhibitors (AID 1347154); further: nearly all actives have a fitted effect of over 70% in size; further: potency means the concentration at half of the fitted maximal effect;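 on activity change, negative = inhibition: 0% = no-inhibitor control and -100% = no-enzyme control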
# Summary of the method: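 Fluorogenic AMC-substrate cleavage by noncovalent NS2B-NS3 protease complex (25 nM, pH 8.0 Tris buffer with Tween 20) followed for 15 minutes at room temperature (~20% conversion). Percent inhibition from ex340/em450 signal change, fitted by 4-parameter Hill equation.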
# [5] = Primary qHTS for small molecule stabilizers of the endoplasmic reticulum resident proteome: Secreted ER Calcium Modulated Protein (SERCaMP) assay (AID 1508630); further: on the % scale 0 is the no-effect control and ±100 the full control effect
# Summary of the method: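 GLuc-SERCaMP-expressing SH-SY5Y cells, pretreated 16 h with compound, are challenged with thapsigargin to empty ER calcium stores; after 4 h, coelenterazine is added directly to the medium and luminescence is imaged.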
# astro = control astrocytes; assay: Drug repurposing screens with cells derived from glioblastoma tumor samples (AID 1345199); conditions: viability, ATP luminescence, 48 h; series mostly up to 45.9 µM; further: nearly all actives have a fitted effect of over 40% in size; further: potency means the concentration at half of the fitted maximal effect; on activity, negative = cell killing: on the % scale 0 is the no-effect control and ±100 the full control effect
# Summary of the method: as §1
# [6] = biological target: Catechol O-methyltransferase (Homo sapiens) (UniProt P21964); assay: Confirmatory Screen for Target Class Profiling of Small Molecule Inhibitors of Methyltransferases (AID 1745852; calls by dose curve; further: potency means the concentration at half of the fitted maximal effect); conditions: MTase-Glo luminescence, SAH detection, recombinant enzyme; measured here: COMT max response; stronger effect = lower value
# [7] = biological target: Guanidinoacetate N-methyltransferase (Homo sapiens) (UniProt Q14353); assay: as above; conditions: activity change, negative = inhibition: at 57.3 µM (top of the series) unless noted
# [8] = biological target: Nicotinamide N-methyltransferase (Homo sapiens) (UniProt P40261); assay: as above; conditions: MTase-Glo luminescence, SAH detection, recombinant enzyme; measured here: NNMT max response; stronger effect = lower value
# [9] = biological target: Phenylethanolamine N-methyltransferase (Homo sapiens) (UniProt P11086); assay: as above; conditions: MTase-Glo luminescence, SAH detection, recombinant enzyme; measured here: PNMT max response; stronger effect = lower value
# [10] = qHTS to identify inhibitors of the type 1 interferon - major histocompatibility complex class I in skeletal muscle: primary screen against the NCATS Mechanism Interrogation Plate v5.0 (MIPE) Libary (AID 1347411); further: potency means the concentration at half of the fitted maximal effect; nearly all actives have a fitted effect of over 65% in size
# Summary of the method: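 Luminescence from HiBiT-tagged endogenous HLA-B*08:01 served as the MHC class I read-out. CRISPR-engineered C25cl48 human myoblasts received 4.0 ng/ml IFN-beta plus compound for 24 hrs, with an 11-point, 1:3 series topping at 46 uM final.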
# [11] = qHTS assay to identify inhibitors of the type 1 interferon - major histocompatibility complex class I in skeletal muscle: Counter screen cell viability and HiBit confirmation (AID 1347412); conditions: iHSKM muscle cells + IFN-b, HiBiT or CellTiter-Glo, 24 h; HiBiT; further: potency means the concentration at half of the fitted maximal effect; nearly all actives have a fitted effect of over 60% in size
# Summary of the method: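 Myoblasts (C25cl48, HLA-B HiBiT) seeded in medium without dexamethasone, IFN-b 4 ng/ml added except unstimulated columns; 1 hr later compounds pinned (12-pt 1:3, top 46 uM final). Incubated 24 hrs, lysed 10 min, luminescence measured.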
# [12] = biological target: Luciferin 4-monooxygenase (Photinus pyralis) (UniProt P08659); assay: Biochemical firefly luciferase enzyme assay for NPC (AID 624030);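 further: purified P. pyralis luciferase at 10 nM with luciferin and ATP substrate; 0% = DMSO and -100% = full luciferase inhibition by PTC124 control; nearly all actives have a fitted effect of over 70% in size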
# Summary of the method: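 Direct inhibition of firefly luciferase enzyme (10 nM final, 50 mM Tris Acetate) assessed by luminescence within 5 minutes. Percent activity scaled between DMSO and PTC124 positive control, with concentration-effect curves classified by fit quality and response.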
# [13] = at 45.9 µM (top of the series), tumour line B
# [14] = at 46.1 µM (top of the series), tumour line C
# [15] = at 45.9 µM (top of the series), tumour line D
# Sequence of Ubiquitin carboxyl-terminal hydrolase 1 (Homo sapiens) (O94782 whole entry, looked up): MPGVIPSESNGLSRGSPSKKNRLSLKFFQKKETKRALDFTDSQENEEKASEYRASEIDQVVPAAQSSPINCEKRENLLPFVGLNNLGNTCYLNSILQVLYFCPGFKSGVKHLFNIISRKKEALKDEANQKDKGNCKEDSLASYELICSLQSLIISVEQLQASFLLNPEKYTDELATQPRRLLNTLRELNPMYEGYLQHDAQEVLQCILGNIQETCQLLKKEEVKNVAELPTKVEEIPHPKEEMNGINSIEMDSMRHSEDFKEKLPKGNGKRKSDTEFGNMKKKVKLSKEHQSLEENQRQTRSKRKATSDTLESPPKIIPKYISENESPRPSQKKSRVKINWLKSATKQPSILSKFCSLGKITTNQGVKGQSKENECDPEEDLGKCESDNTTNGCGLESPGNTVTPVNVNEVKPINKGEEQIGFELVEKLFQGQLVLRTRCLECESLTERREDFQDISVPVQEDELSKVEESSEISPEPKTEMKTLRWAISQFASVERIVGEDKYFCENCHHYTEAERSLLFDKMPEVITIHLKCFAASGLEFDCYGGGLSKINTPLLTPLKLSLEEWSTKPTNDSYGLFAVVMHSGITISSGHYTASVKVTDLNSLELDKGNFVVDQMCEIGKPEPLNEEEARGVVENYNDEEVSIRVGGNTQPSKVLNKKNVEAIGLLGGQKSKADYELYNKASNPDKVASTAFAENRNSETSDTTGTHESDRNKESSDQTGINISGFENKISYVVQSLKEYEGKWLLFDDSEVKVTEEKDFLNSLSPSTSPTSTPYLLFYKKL
# Sequence of Catechol O-methyltransferase (Homo sapiens) (P21964 whole entry, looked up): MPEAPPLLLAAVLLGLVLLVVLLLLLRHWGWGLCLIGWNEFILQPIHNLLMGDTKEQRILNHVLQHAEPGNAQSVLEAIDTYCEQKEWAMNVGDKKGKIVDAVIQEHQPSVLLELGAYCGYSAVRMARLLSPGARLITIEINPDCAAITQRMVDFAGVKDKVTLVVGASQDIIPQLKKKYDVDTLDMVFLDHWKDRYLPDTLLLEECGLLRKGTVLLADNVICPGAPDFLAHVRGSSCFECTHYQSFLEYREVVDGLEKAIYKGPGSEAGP
# Sequence of Luciferin 4-monooxygenase (Photinus pyralis) (P08659 whole entry, looked up): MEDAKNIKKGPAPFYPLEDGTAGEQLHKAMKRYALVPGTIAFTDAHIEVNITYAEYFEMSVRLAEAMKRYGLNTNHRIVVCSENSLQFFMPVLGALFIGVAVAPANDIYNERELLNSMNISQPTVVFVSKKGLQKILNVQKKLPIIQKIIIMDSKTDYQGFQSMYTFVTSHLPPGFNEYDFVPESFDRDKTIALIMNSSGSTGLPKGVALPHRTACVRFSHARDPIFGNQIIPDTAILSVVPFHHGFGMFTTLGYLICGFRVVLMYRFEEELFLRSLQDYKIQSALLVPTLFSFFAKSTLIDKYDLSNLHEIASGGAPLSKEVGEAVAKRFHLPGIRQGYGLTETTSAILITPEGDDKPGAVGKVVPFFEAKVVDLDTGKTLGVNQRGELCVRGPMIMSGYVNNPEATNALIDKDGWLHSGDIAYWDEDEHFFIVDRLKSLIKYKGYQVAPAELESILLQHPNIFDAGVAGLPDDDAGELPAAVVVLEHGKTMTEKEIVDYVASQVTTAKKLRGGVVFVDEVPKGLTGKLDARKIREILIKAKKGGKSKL
# Sequence of Nicotinamide N-methyltransferase (Homo sapiens) (P40261 whole entry, looked up): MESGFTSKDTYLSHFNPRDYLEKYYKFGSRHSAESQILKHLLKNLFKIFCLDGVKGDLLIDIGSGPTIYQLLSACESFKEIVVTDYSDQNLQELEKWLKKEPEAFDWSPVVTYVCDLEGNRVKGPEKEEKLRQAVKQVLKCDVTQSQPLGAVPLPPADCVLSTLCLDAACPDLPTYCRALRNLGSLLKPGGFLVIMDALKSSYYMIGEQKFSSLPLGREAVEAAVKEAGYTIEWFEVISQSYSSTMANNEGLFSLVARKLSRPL
# Sequence of Phenylethanolamine N-methyltransferase (Homo sapiens) (P11086 whole entry, looked up): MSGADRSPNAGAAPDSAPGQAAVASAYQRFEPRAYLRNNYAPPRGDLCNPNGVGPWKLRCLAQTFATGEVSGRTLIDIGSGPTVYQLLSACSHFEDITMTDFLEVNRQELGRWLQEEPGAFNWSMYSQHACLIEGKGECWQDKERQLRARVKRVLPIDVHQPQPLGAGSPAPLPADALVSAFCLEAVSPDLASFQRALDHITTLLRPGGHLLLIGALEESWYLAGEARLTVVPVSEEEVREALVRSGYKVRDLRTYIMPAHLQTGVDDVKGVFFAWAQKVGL
smiles,measurement,setting,value
C#C[C@]1(OC(C)=O)CC[C@H]2[C@@H]3CCC4=CC(=O)CC[C@@H]4[C@H]3CC[C@@]21C,"activity, negative = cell killing",[1]; [13],-16% (inactive)
same,"activity, negative = cell killing",[1]; [14],-23.2% (inactive)
same,Potency,[1]; tumour line A,35.5 µM (active)
Cc1nc2c(O)cccc2c(=O)[nH]1,Potency,[2],inactive
same,Potency,[3],inactive
same,Potency,[4],inactive
same,Potency,[5],inactive
Cn1cc(C2=C(c3cn(CCCSC(=N)N)c4ccccc34)C(=O)NC2=O)c2ccccc21,Potency,[3],5.17 µM (active)
same,Potency,[4],inactive
same,Potency,[5],inactive
COc1cc([C@@H]2c3cc4c(cc3C(O[C@@H]3O[C@@H]5CO[C@@H](C)O[C@H]5[C@H](O)[C@H]3O)C3COC(=O)[C@@H]32)OCO4)cc(OC)c1OP(=O)(O)O (stereo partly specified),"activity, negative = cell killing",[1]; [13],-18.7% (inactive)
same,"activity, negative = cell killing",[1]; [15],-17% (inactive)
same,"activity, negative = cell killing",[1]; [14],-13.7% (inactive)
same,Potency,[1]; tumour line A,15.8 µM (active)
C=C1/C(=C\C=C2/CCC[C@]3(C)[C@@H]([C@H](C)OCCC(C)(C)O)CC[C@@H]23)C[C@@H](O)C[C@@H]1O,"activity, negative = cell killing",[1]; [13],-19.1% (inactive)
same,"activity, negative = cell killing",[1]; [15],-17.2% (inactive)
same,"activity, negative = cell killing",[1]; [14],-27.4% (inactive)
same,Potency,[1]; tumour line A,25.1 µM (active)
C=C1C(=O)O[C@H]2[C@H]1CC/C(C)=C\CC[C@@]1(C)O[C@@H]21,Potency,astro,20 µM (active)
CCN(CC)C(=O)c1cc(S(=O)(=O)Cc2ccccc2)c(N2CCC(c3ccccc3)CC2)cc1N(CC)CCN(C)C,Potency,astro,12.6 µM (active)
C#Cc1cccc(Nc2ncnc3cc(OC)c(OC)cc23)c1,Potency,[3],5.17 µM (active)
same,Potency,[4],inactive
COc1ccc(C(=O)Nc2sc3c(c2C(N)=O)CCCC3)cc1OC,Potency,[3],inactive
same,Potency,[4],inactive
same,Potency,[5],inactive
Nc1ncnc2c1c(I)cn2C1OC(CO)C(O)C1O (stereo unspecified),Potency,[2],inactive
same,Potency,[3],3.26 µM (active)
same,Potency,[4],inactive
same,Potency,[5],inactive
same,activity,[6],-96.2%
same,Potency,[7],12.1 µM (active)
same,activity,[8],-88.4%
same,activity,[9],-97.6%
N#C/C(=C(\N)Sc1ccc(N)cc1)c1ccccc1C(F)(F)F,Potency,[3],inactive
O=c1[nH]ccc2c(S(=O)(=O)N3CCCNCC3)cccc12,Potency,[3],inactive
same,Potency,[4],26.7 µM (active)
CCCn1cnc2c(NCc3ccc(C)s3)nc(N[C@H](CC)CO)nc21,Potency,[3],inactive
O=C1NC(=O)/C(=C/c2ccc3nccc(-c4ccncc4)c3c2)S1,Potency,[3],1.64 µM (active)
same,Potency,[10],0.829 µM (active)
same,Potency,[11],4.97 µM (active)
CCOC(=O)CCC(=O)O[C@H]1[C@H](O[C@@H]2[C@@H](C)[C@H](O[C@H]3C[C@@](C)(OC)[C@@H](O)[C@H](C)O3)[C@@H](C)C(=O)O[C@H](CC)[C@@](C)(O)[C@H](O)[C@@H](C)C(=O)[C@H](C)C[C@@]2(C)O)O[C@H](C)C[C@@H]1N(C)C,"activity, negative = cell killing",[1]; [13],-6.36% (inactive)
same,"activity, negative = cell killing",[1]; [15],-16.9% (inactive)
same,"activity, negative = cell killing",[1]; [14],1.07% (inactive)
same,Potency,[1]; tumour line A,35.5 µM (active)
same,Potency,astro,inactive
COc1cc(/C=C(\C#N)C(N)=O)cc(CSc2nc3ccccc3s2)c1O,Potency,[3],inactive
same,Potency,[4],inactive
same,Potency,[5],inactive
CN1CCN(CCC=C2c3ccccc3Sc3ccc(S(=O)(=O)N(C)C)cc32)CC1,Potency,[2],inactive
same,Potency,[12],inactive
same,"activity, negative = cell killing",[1]; [14],4.82% (inactive)
same,Potency,[1]; tumour line A,7.08 µM (active)
same,Potency,[1]; tumour line B,35.5 µM (active)
same,Potency,astro,31.6 µM (active)
NC(=O)c1sc(-c2ccsc2)cc1N,Potency,[3],inactive
same,Potency,[4],inactive
